Several values for one entry are separate records, joined by “and”; a condition that tells them apart may be missing. Identical values can stand only once. In all, about 5,500 compounds went through this assay and about 2,000 (36%) were called active. Roughly 18% stayed inconclusive and do not appear here. No stated cut-off is given here; in the data, active means normalized growth mostly below about 0.91 (no sharp cut-off); inconclusive means no clear call, values can overlap the other calls; inactive means mostly above about 0.92. Some of the results follow.
Experiment: chemical genetic growth profiling, strain panel (AID 1159580);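 further: tested at 20 µM; growth read once vehicle control cultures reached saturation at 30 °C; 1 = growth at the plate median or of vehicle wells; lower values mean less growth of the strain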
Conditions: S. cerevisiae deletion strains, growth OD

Measured: normalized growth

NCCCC[C@H](N[C@@H](CCc1ccccc1)C(=O)O)C(=O)N1CCC[C@H]1C(=O)O
inactive: locus YAL021C, strain ccr4, hits give low values 1.01 | locus YAL026C, strain drs2, hits give low values 1.02 | locus YAL030W, strain snc1, hits give low values 0.978 | locus YBL061C, strain skt5, hits give low values 1.01 | locus YBR009C, strain hhf1, hits give low values 0.98 | locus YBR021W, strain FUR4, hits give low values 1.01 | locus YBR023C, strain chs3, hits give low values 0.998 | locus YBR171W, strain sec66, hits give low values 1.02 | locus YBR229C, strain ROT2, hits give low values 0.962 | locus YBR231C, strain swc5, hits give low values 1.01 | locus YBR279W, strain paf1, hits give low values 0.998 | locus YCL011C, strain gbp2, hits give low values 0.997 | locus YCL016C, strain dcc1, hits give low values 0.99 | locus YCL029C, strain bik1, hits give low values 0.992 | locus YCL069W, strain vba3, hits give low values 1.03 | locus YCR088W, strain abp1, hits give low values 1.03 | locus YDL005C, strain med2, hits give low values 1.03 | locus YDL035C, strain GPR1, hits give low values 0.995 | locus YDL040C, strain nat1, hits give low values 0.998 | locus YDL074C, strain BRE1, hits give low values 0.932 | locus YDL101C, strain DUN1, hits give low values 0.982 | locus YDL134C, strain PPH21, hits give low values 1 | locus YDL185W, strain tfp1, hits give low values 0.989 | locus YDL192W, strain arf1, hits give low values 0.992 | locus YDR001C, strain nth1, hits give low values 1.01 | locus YDR069C, strain doa4, hits give low values 0.935 | locus YDR101C, strain arx1, hits give low values 0.995 | locus YDR137W, strain rgp1, hits give low values 0.994 | locus YDR150W, strain NUM1, hits give low values 0.99 | locus YDR159W, strain sac3, hits give low values 0.923 | locus YDR162C, strain NBP2, hits give low values 0.994 | locus YDR195W, strain ref2 0.987 | locus YDR297W, strain sur2, hits give low values 0.979 | locus YDR318W, strain mcm21, hits give low values 1 | locus YDR334W, strain swr1, hits give low values 1.01 | locus YDR335W, strain msn5, hits give low values 0.972 | locus YDR388W, hits give low values 0.993 | locus YDR392W, strain spt3, hits give low values 1.01 | locus YDR502C, strain sam2, hits give low values 0.999 | locus YEL003W, strain gim4, hits give low values 1.02 | locus YEL037C, strain rad23, hits give low values 1.01 | locus YEL061C, strain CIN8 (second series), hits give low values 1.02 | locus YEL061C, strain CIN8, hits give low values 0.978 | locus YER015W, strain faa2, hits give low values 1 | locus YER016W, strain bim1, hits give low values 0.997 | locus YER110C, hits give low values 0.989 | locus YER111C, strain swi4, hits give low values 1.02 | locus YER155C, strain BEM2 (second series), hits give low values 0.994 | locus YER155C, strain BEM2, hits give low values 0.996 | locus YER167W, strain BCK2, hits give low values 0.989 | locus YFR010W, strain ubp6, hits give low values 1.01 | locus YGL078C, strain dbp3, hits give low values 1 | locus YGL086W, strain mad1, hits give low values 0.982 | locus YGL167C, strain pmr1, hits give low values 1.01 | locus YGL173C, strain kem1, hits give low values 1.04 | locus YGL227W, strain vid30, hits give low values 1.01 | locus YGL240W, strain doc1, hits give low values 0.92 | locus YGL248W, strain PDE1, hits give low values 0.966 | locus YGL253W, strain hxk2, hits give low values 0.971 | locus YGR135W, strain pre9, hits give low values 1.01 | locus YGR252W, strain gcn5, hits give low values 1.02 | locus YHR013C, strain ard1, hits give low values 1.01 | locus YHR027C, strain rpn1, hits give low values 0.985 | locus YHR030C, strain SLT2, hits give low values 0.996 and 1.03 | locus YHR079C, strain IRE1 (second series), hits give low values 0.999 | locus YHR079C, strain IRE1, hits give low values 1.05 | locus YHR094C, strain hxt1, hits give low values 0.995 | locus YHR129C, strain ARP1, hits give low values 0.997 | locus YHR142W, strain chs7, hits give low values 1.03 | locus YHR200W, strain rpn10, hits give low values 1 | locus YIL066C, strain RNR3, hits give low values 0.973 | locus YIL073C, strain SPO22, hits give low values 1.06 | locus YIL125W, strain kgd1, hits give low values 0.993 | locus YIR030C, strain dcg1, hits give low values 0.993 | locus YJL092W, strain hpr5, hits give low values 1.02 | locus YJL095W, strain BCK1 (second series), hits give low values 0.972 | locus YJL095W, strain BCK1, hits give low values 0.968 and 1.01 | locus YJL115W, strain asf1, hits give low values 1.01 | locus YJL129C, strain trk1, hits give low values 1.04 | locus YJL134W, strain LCB3, hits give low values 0.994 | locus YJL154C, strain vps35, hits give low values 1.03 | locus YJL164C, strain tpk1, hits give low values 1.02 | locus YJL166W, strain qcr8, hits give low values 0.989 | locus YJL168C, strain set2, hits give low values 0.995 | locus YJL187C, strain SWE1 (second series), hits give low values 0.971 | locus YJR043C, strain POL32, hits give low values 0.986 | locus YJR066W, strain TOR1, hits give low values 0.969 | locus YJR075W, strain HOC1, hits give low values 0.979

From PubChem BioAssay AID1159580 (chemical genetic matrix, 2015)
